Screening data as filed in PubChem.
NOMO-1 viab = NOMO-1 AML cell viability reduction, primary screen, STK33 inhibitor project, CellTiter-Glo luminescence. inhibition, % (concentration not given with the values). NOMO-1 AML viability, 72 h. 37,000 compounds, 7.5% hits; in the data active means inhibition above about 80%; inconclusive means no clear call, values can overlap the other calls
PD-1 reverse act = activators reversing PD-1 mediated T-cell inhibition, primary screen, luminescence, primary human CD4 T cells, PD-L1 beads; CellTiter-Glo 96 h; activation, % (test concentration not listed); 29,000 tested, under 10 active; call rule not given here;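 further: 0% = median vehicle wells and 100% = positive control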
Hedgehog inh = Hedgehog pathway signaling inhibitors, primary screen, luminescence, Shh-LIGHT2 cells, Gli-luciferase. 22,000 compounds, 2.1% hits. inhibition, % (no concentration beside the values). Shh-LIGHT2 Gli-luciferase reporter, 30 h. AID 2313, 2010;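 active means mean inhibition across valid replicates above about 65%, limit read from the data; inconclusive means mean under the limit, yet half or more replicates past it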;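 further: pathway switched on by Shh-conditioned medium diluted 1 in 25 in low serum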
* marks the source's active call; other numbers are inactive results; ? = inconclusive; . = no result given. A selection: hits, their analogues and other compounds. The true share with any hit is near 7.7%.

SMILES	NOMO-1 viab	PD-1 reverse act	Hedgehog inh
O=C(COc1ccc(S(=O)(=O)N2CCOCC2)cc1)Nc1ccc(Cl)c(C(F)(F)F)c1	129*	-3	.
C[C@@H]1C[C@H]2OC[C@@]3(C)CCC[C@](C)(C23)[C@@]1(O)CCc1ccoc1 (some centres not stated)	.	.	-24
Cc1cc2nn(-c3ccc(Cl)cc3)nc2cc1NC(=O)COc1ccccc1C	4	2	.
Cc1ccc(S(=O)(=O)Nc2ccc3c(c2)CC(=O)N([C@H](C)CO)C[C@H](C)[C@H](CN(C)Cc2ccccc2)O3)cc1	98*	3	25
C[C@@H]1CN([C@@H](C)CO)C(=O)c2cccc(NC(=O)Nc3ccc(C(F)(F)F)cc3)c2O[C@@H]1CN(C)Cc1ccc(Cl)c(Cl)c1	?	-3	2
C[C@H](CO)N1C[C@H](C)[C@H](CN(C)S(=O)(=O)c2ccc(Cl)cc2)Oc2ccc(NC(=O)Nc3ccc4c(c3)OCO4)cc2CC1=O	126*	-2	43
COc1ccc(-n2c(-c3cccc(OC)c3)csc2=NCc2cccnc2)cc1	43	1	71*
CCOc1cc([N+](=O)[O-])ccc1NC(=O)CC1Sc2ccccc2NC1=O (configuration not stated)	110*	-4	.
CN(Cc1nc(-c2ccccc2)no1)S(=O)(=O)c1ccccc1	15	.	.
C[C@H](CO)N1C[C@H](C)[C@H](CN(C)Cc2ccc(Cl)c(Cl)c2)Oc2ccc(NC(=O)Nc3ccccc3)cc2C1=O	113*	0	19
COc1ccc(-n2c(-c3ccc(Cl)cc3)n[nH]c2=S)cc1	1	0	5
COc1ccccc1NC(=O)C(Cc1ccccc1)N1C(=O)C2C3c4ccccc4C(c4ccccc43)C2C1=O (configuration not stated)	92*	0	.
COc1ccc(NC(=O)CNC(=O)c2ccco2)cc1	34	.	.
C[C@H](CO)N1C[C@H](C)[C@H](CN(C)S(C)(=O)=O)Oc2ccc(NC(=O)Nc3ccc(C(F)(F)F)cc3)cc2CC1=O	98*	-1	.
CCCCn1c2ccccc2c2nnc(SCCN3CCOCC3)nc21	33	-6	.
Cc1cccc(NC(=O)CSc2nnc(-c3cccc(Br)c3)n2-c2ccccc2)c1	32	-10	.
COc1ccc(C(=O)O[C@H]2CC(C)=CC[C@]3(C)[C@@H]2[C@](O)(C(C)C)C[C@@H]3O)cc1	18	4	-10
C[C@@H]1CN([C@H](C)CO)C(=O)Cc2cc(NC(=O)Nc3ccc(F)cc3)ccc2O[C@H]1CN(C)Cc1ccc(Cl)c(Cl)c1	94*	0	-3
C[C@@H]1CN([C@@H](C)CO)C(=O)c2cc(NC(=O)CCCCCC(=O)Nc3ccccc3N)ccc2O[C@@H]1CN(C)Cc1ccc(-c2ccccc2)cc1	46	2	.
Cc1ccccc1-c1nc(SCC(=O)Nc2sc3c(c2C#N)CCCC3)n[nH]1	-2	.	.
NNC(=O)CNc1ccc2c(c1)OCO2	8	0	-7
C=C(C)Cc1c(C)nc(-c2ccc(Cl)cc2)nc1OC(=S)N(CC)CC	59	-1	.
C[C@@H]1CN([C@@H](C)CO)C(=O)c2cccc(NC(=O)Nc3ccc(C(F)(F)F)cc3)c2O[C@H]1CN(C)C(=O)NC1CCCCC1	73	-3	-32
C[C@H]1CN([C@@H](C)CO)C(=O)Cc2cc(NC(=O)Nc3ccc(C(F)(F)F)cc3)ccc2O[C@@H]1CN(C)Cc1ccc(Oc2ccccc2)cc1	43	.	-27
C[C@H](CO)N1C[C@H](C)[C@H](CN(C)Cc2ccc(Cl)c(Cl)c2)Oc2c(NS(=O)(=O)c3ccccc3)cccc2C1=O	?	.	82*
SMILES	NOMO-1 viab	PD-1 reverse act	Hedgehog inh
COc1ccccc1NC(=O)/C=C\c1ccco1	107*	-19	68*
C[C@H](CO)N1C[C@H](C)[C@@H](CN(C)C(=O)Nc2ccc(C(F)(F)F)cc2)Oc2c(NC(=O)c3nc4ccccc4s3)cccc2C1=O	13	-2	6
Oc1ccc(-c2nc(-c3ccc(F)cc3)c(-c3ccncc3)[nH]2)cc1	50	.	74*
COc1ccc(C(=O)Nc2ccccc2C(=O)OCc2cccc([N+](=O)[O-])c2)cc1	36	.	.
CSC1=N/C(=C\c2ccc(Br)cc2)C(=O)S1	131*	2	5
CC1=CC(=O)C2C(C)(C)CCC[C@]2(C)[C@@]1(O)CCc1ccoc1 (some centres not stated)	96*	.	30
Cc1c(-n2c(/C=C\c3ccc([N+](=O)[O-])o3)nc3ccccc3c2=O)c(=O)n(-c2ccccc2)n1C	115*	.	.
O=C(CC1NC2CCCCC2NC1=O)Nc1ccc2c(c1)OCCO2 (configuration not stated)	5	.	.
C[C@@H]1CN([C@H](C)CO)C(=O)c2cc(NC(=O)Nc3ccc(C(F)(F)F)cc3)ccc2O[C@H]1CN(C)Cc1ccccc1	76	-5	10
C=C(CCCCCCCC(=O)O)C(=O)OC	20	3	-16
